Shown is part of a subset that was picked to be rich in hits.
NTMT1 inhibitor: NTMT1 methyltransferase inhibition; Potency, µM (top dose mostly 114 µM), inactives show at the top dose activity change, negative = inhibition, most hits filed as inhibitors; Q9BV86; 59,000 tested, 2.5% active; NTMT1 MTase-Glo SAH luminescence, purified enzyme;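 also: plate controls were DMSO vehicle for no effect and no enzyme for full effect; nearly all actives have a fitted effect of over 65% in size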
Target sequence (Q9BV86 whole entry, looked up): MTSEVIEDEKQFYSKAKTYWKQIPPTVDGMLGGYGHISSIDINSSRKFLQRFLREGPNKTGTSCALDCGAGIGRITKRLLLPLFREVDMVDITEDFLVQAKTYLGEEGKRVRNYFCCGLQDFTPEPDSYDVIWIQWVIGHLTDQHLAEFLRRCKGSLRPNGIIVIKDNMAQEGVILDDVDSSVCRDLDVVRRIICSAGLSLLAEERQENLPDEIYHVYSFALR
HTT-AS act: activators of huntingtin-antisense promoter activity; HEK293 HTT-AS promoter firefly luciferase reporter, 24 h; response scale: percent change from vehicle, -100% = no light; Potency, µM (series often up to 57.5 µM), for inactives: top-dose activity change, positive = activation, most hits filed as activators; 48,000 tested, 0.24% active; AID 1508624; also: nearly all actives have a fitted effect of over 55% in size
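HEK293 cells carrying firefly luciferase reporters were seeded at 2,500 per well in Opti-MEM and cultured for 24 h. They were then treated with compounds at up to 57.5 uM final for 24 h at 37 degrees C before Dual-Glo luminescence readout.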
HTT promoter inh: inhibitors of huntingtin promoter activity | HEK293 HTT promoter firefly luciferase reporter, 24 h | Potency, µM (doses to about 57.5 µM), for the others: top-dose activity change, negative = inhibition, most hits filed as inhibitors | 48,000 tested, 0.93% active | AID 1508623; also: nearly all actives have a fitted effect of over 50% in size
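Firefly luciferase readout (Dual-Glo, 10 min RT) after 24 h, 37 °C compound exposure (final up to 57.5 uM) of HEK293 reporter cells cultured 24 h beforehand; PTC124 at 50 uM final as control inhibitor; activity scaled vehicle 0%, zero RLU -100%.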
Numbers without * were called inactive; ? = inconclusive; · = no result given; ! = not confirmed by another sample; [ ] = dose if it differs, or a comment. Calls follow the shape of the dose curve; as a rule, active = well fitted curve in the direction sought with a large enough effect; inconclusive = small, poorly fitted or top-dose-only effect, or another doubt; inactive = no such curve, though single readings can be large; an effect the other way counts as inactive or inconclusive. Potency is read from the fitted curve at half-maximal effect.

SMILES	NTMT1 inhibitor	HTT-AS act	HTT promoter inh
CCN(CC)C(=O)COC(=O)c1ccc(S(C)(=O)=O)c([N+](=O)[O-])c1	14%	·	·
O=C(COc1ccccc1F)NC1CC(=O)N(c2ccc3c(c2)OCCO3)C1 (stereo not given)	89µM*	-2%	2%
CC(=O)c1c(C)oc2ccc(N(C(=O)Oc3ccccc3)S(=O)(=O)c3ccccc3)cc12	29%	-35%	-31%
Cc1nc(C)c(-c2ccc(SCC(=O)Nc3ccc(F)c(F)c3)nn2)s1	-3%	-33%	?
FC(F)(F)c1cccc(Nc2ccc(CNc3nc(-c4ccccc4C(F)(F)F)nc4ccccc34)cc2)c1	21%	·	·
Cc1ccccc1CC1C(=O)Nc2ccc(Br)cc21 (stereo not given)	?	-24%	?
Fc1ccc(Nc2nc(-c3ccncc3F)nc3ccccc23)cc1F	8%	·	·
Cc1ccc(S(=O)(=O)Nc2ccc(C(=O)Nc3nc(-c4ccc(Cl)cc4)cs3)cc2)cc1	11%[57.5 µM]	·	·
CC(C)(C)C1CCc2nc(NC(=O)COc3ccccc3[N+](=O)[O-])sc2C1 (stereo not given)	20%	-77%	4.5µM*
NC1(C(=O)NC(CCO)c2ccc(Cl)cc2)CCN(c2ncnc3[nH]ccc23)CC1 (stereo not given)	1%[57.5 µM]	·	·
Cc1ccc(C)c(NS(=O)(=O)c2ccc3c4c(cccc24)C(=O)N3)c1	45µM*	-65%	?
COc1cccc(Nc2nc(C#N)nc(NC3CCCC3)n2)c1	-12%[57.5 µM]	·	·
O=C(Nc1ccc(C(=O)N2CCN(c3ccc(Cl)cc3)CC2)cc1)c1nsc2ccccc12	-11%	-71%	?
CCOc1ccc(-c2cc(CCCC(=O)NCCc3cc(OC)c(OC)c(OC)c3)no2)cc1	-1%	-79%	16µM*
CC(C)(C)c1ccc(CN2CCN(C(c3ccccc3)c3ccc(Cl)cc3)CC2)cc1 (stereo not given)	-5%[57.5 µM]	·	·
COc1ccc(CN2CCc3c(c(=O)n4ncc(C(=O)N5CCN(c6ccccc6OC)CC5)c4n3C)C2)cc1	18%	-88%	1.8µM*
COc1cc(Nc2nc(-c3ccncc3)nc3ccccc23)ccc1NS(C)(=O)=O	-1%	·	·
COc1cccc2cc(-c3nnc(Nc4ccccc4C)s3)c(=O)oc12	-2%	?	68%
CC(C)(C)OC(=O)N[C@@H](Cc1ccc(OS(=O)(=O)c2cccc3cnccc23)cc1)C(=O)N1CCCN(C(=O)OC(C)(C)C)CC1	12%	·	·
Nc1nc(N)c2nc(-c3cccc(Cl)c3)c(N)nc2n1	-18%	·	·
O=C(Nc1cc(-c2nc3ccccc3o2)ccc1Cl)c1cccc2c(Cl)cccc12	?	?	8%
COc1ccc(N2CC(NC(=O)C3CCCCC3)CC2=O)cc1 (stereo not given)	9%	-5%	-18%
O[C@@H](COc1cccc2ncccc12)CN1CCN(C2c3ccccc3[C@@H]3[C@H](c4ccccc42)C3(F)F)CC1 (stereo not given in full)	79µM*!	-34%	?
O=C(O)C1(C(=O)O)CCC1.[NH2-].[NH2-].[Pt+2]	18µM*	-5%	0%
CC(=O)Nc1cccc(NC(=O)CSc2nccn2Cc2ccco2)c1	-2%	-3%	?
SMILES	NTMT1 inhibitor	HTT-AS act	HTT promoter inh
O=C1NS(=O)(=O)c2cc3c(cc21)C(=O)NS3(=O)=O	17%	·	·
CC[C@@H]1C(=O)N(C)c2cnc(Nc3ccc(C(=O)NC4CCN(C)CC4)cc3OC)nc2N1C1CCCC1	25µM*!	-26%	-11%
C/C=C(/C)C(=O)O[C@H]1[C@H](OC(=O)/C(C)=C\C)[C@@]23C(CC1(C)C)[C@]1(CCC4[C@@]5(C)CC[C@H](O[C@@H]6O[C@H](C(=O)O)[C@@H](O)[C@H](O[C@@H]7O[C@H](CO)[C@H](O)[C@H](O)[C@H]7O[C@@H]7O[C@@H](C)[C@H](O)[C@@H](O)[C@H]7O[C@@H]7OC[C@@H](O)[C@H](O)[C@H]7O)[C@H]6O[C@@H]6O[C@H](CO)[C@H](O)[C@H](O)[C@H]6O)C(C)(C)C5CC[C@@]4(C)[C@]1(C)C[C@H]2O)O[C@H]3O (stereo not given in full)	-2%[6.45 µM]	·	·
COc1ccc(C2Nc3ccccc3C(=O)N2CCCN(C)C)cc1COc1c(C)cc(NC(C)=O)cc1C (stereo not given)	-3%	·	·
Cc1ccc(NC(=O)CCc2c(C)nc3cc(-c4ccccc4)nn3c2C)cc1F	-19%	-71%	2µM*
Cc1cc(Nc2ncc(Cl)c(Nc3ccccc3S(=O)(=O)C(C)C)n2)c(OC(C)C)cc1C1CCNCC1	14µM*	·	·
COCCNCc1ccc(-c2cc3nccc(Oc4ccc(NC(=O)C5(C(=O)Nc6ccc(F)cc6)CC5)cc4F)c3s2)nc1	-5%[57.5 µM]	·	·
Cc1oc(-c2ccc(Cl)cc2)nc1CN1CCC(C(=O)NCCCN2CCN(c3cccc(Cl)c3)CC2)CC1	79µM*	-30%	-21%
O=S(=O)(Nc1nc2ccccc2s1)c1ccc(NCc2ccc(Br)cc2O)cc1	28µM*	·	·
CCCN(CCC)C(=O)C1=Cc2ccc(-c3ccc(C(=O)N4CCCC4)cc3)cc2N=C(N)C1	-19%	·	·
Clc1cccc(-c2ccc3ncnc(NCc4cccs4)c3c2)c1	-23%	·	·
CN1CCN(c2ccc(Nc3ncc4cc(C#N)c(=O)n(C5CCCC5)c4n3)cc2)CC1	-17%	·	·
CC1(CO)CC(O)C2(C)CCC3(C)C(=CCC4C5(C=O)CCC(OC6OC(C(=O)O)C(O)C(O)C6OC6OC(C(=O)O)C(O)C(O)C6O)C(C)(C)C5CCC43C)C2C1 (stereo not given)	0%[12.6 µM]	·	·
CN(C)c1ccc(C(CNS(=O)(=O)c2ccc(F)cc2)N2CCCC2)cc1 (stereo not given)	89µM*	-4%	1%
O=C(Cc1ccc(Cl)c(Cl)c1)Nc1ccc([S+](=O)([O-])Nc2ccc3[nH]ccc3c2)cc1	7%	·	·
CCOc1ccc(CCNC(=O)CCc2c(C)nc3cc(-c4ccccc4OC)nn3c2C)cc1	-4%	-81%	13µM*
Cc1cccc(OCC(=O)Nc2nc3c(s2)CC(C(C)(C)C)CC3)c1C (stereo not given)	?	-8%	-6%
Cc1cc(C)c(NC(=O)Cn2c(=O)oc3cc(S(=O)(=O)N4CCCCCC4)ccc32)c(C)c1	1%	-42%	10µM*
c1ccc(CNc2nc(NCc3ccccc3)c3ccccc3n2)cc1	45µM*!	-67%	?
COc1ccc(C(CC(=O)Nc2ccc(F)c(Cl)c2)N2Cc3ccccc3C2=O)cc1OC (stereo not given)	89µM*	-29%	-25%
Cc1cc(C)cc(NC(=O)Cn2c(=O)oc3cc(S(=O)(=O)N4CCCC4)ccc32)c1	1%	-33%	?
Cc1ccc(-c2cc(C(=O)NCc3ccc(S(C)(=O)=O)cc3)c3ccccc3n2)cc1C	50µM*	·	·
COc1cc(-c2nc(Nc3ccc(F)c(F)c3)c3ccccc3n2)c(F)cn1	5%[57.5 µM]	·	·
CCOc1ccccc1C1CC(=O)NC(C)=C1C(=O)OC1CCCCCC1 (stereo not given)	0%	-45%	32µM*
C/C=C/C=C/C=C/C(=O)N(C)C(C(=O)NC(C)C(=O)N1CCCC1C(N)=O)C(C)C (stereo not given)	-15%[29.8 µM]	·	·

Source: PubChem
